Cruzain Triton – blocks cruzain activity in presence of Triton detergent; P25779; purified cruzain, Z-FR-AMC fluorescence, 0.01% Triton; Potency, µM, hits mostly inhibitors; 0.43% of 200,000 active; note: nearly all actives have a fitted effect of over 40% in size
Target sequence (P25779 123-467 limits assumed): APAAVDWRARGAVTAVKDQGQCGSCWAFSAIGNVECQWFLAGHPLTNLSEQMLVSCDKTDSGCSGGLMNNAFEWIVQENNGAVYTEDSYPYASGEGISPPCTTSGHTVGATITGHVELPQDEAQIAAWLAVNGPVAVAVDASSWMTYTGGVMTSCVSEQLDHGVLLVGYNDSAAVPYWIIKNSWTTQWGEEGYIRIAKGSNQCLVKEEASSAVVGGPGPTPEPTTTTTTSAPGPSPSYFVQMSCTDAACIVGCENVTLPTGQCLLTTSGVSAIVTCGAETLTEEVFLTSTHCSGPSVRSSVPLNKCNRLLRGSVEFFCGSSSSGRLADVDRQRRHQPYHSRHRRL
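Detergent-containing run (0.01% Triton X-100) in acetate buffer pH 5.5 with 5 mM DTT: enzyme at 1.5 nM final, 15 min compound preincubation at room temperature, then 2 uM Z-FR-AMC substrate. Activity taken as 60 s fluorescence increase at 360/450 nm.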
Cruzain inh noDet – cruzain (T. cruzi) inhibition without detergent; purified cruzain, Z-FR-AMC fluorescence, no detergent; Potency, µM, hits mostly inhibitors; 2.3% of 200,000 active; note: nearly all actives have a fitted effect of over 40% in size
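Purified cruzain at 1.5 nM, pre-incubated 15 min with compound at room temperature in 100 mM sodium acetate pH 5.5, 5 mM DTT, 0.00005% Triton X-100. Reaction started with 2 uM Z-FR-AMC; AMC fluorescence increase over 60 s gives rate.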
Of the large screens only hits and unclear results are named; the others gave an inactive call. An excerpt weighted towards active compounds, which were near 2.4% of everything screened. Calls come from the whole dose curve; as a rule, active = well fitted curve in the direction sought with a large enough effect; inconclusive = small, poorly fitted or top-dose-only effect, or another doubt; inactive = no such curve, though single readings can be large; an effect the other way counts as inactive or inconclusive.

Nc1ccc(Oc2ccc3nc(-c4ccccc4)c(-c4ccc([N+](=O)[O-])cc4)nc3c2)cc1	Cruzain inh noDet 15.8µM
[N-]=[N+]=NC[C@@H]1O[C@@H](n2cnc3c(N)ncnc32)[C@@H]2O[C@@H]21	none
COc1ccc(C)cc1NC(=O)C(OC(=O)c1ccc(Cl)c(S(=O)(=O)N(C)c2ccccc2)c1)c1ccccc1 (stereo unspecified)	Cruzain inh noDet 10µM
CC(C)CNC(=O)c1cc(-c2ccc(Cl)c(Cl)c2)on1	Cruzain inh noDet 13µM
N#Cc1c(Oc2ccc3ccccc3c2)sc(C(=O)c2ccccc2)c1N	Cruzain inh noDet 25µM
Cc1ccc(NC(=O)COC(=O)C(CC(C)C)N2C(=O)C3CC=CCC3C2=O)c(C)c1 (stereo unspecified)	Cruzain Triton 25µM
COc1ccc(CCNc2nc(-c3sc(N)nc3C)cs2)cc1OC	Cruzain Triton 14.1µM, Cruzain inh noDet 10µM
COC(=O)[C@@H]1C[C@H]1[C@@H](NC(=O)Oc1ccc(F)cc1)c1ccccc1	none
COCC(=O)N1c2nc(-c3ccco3)nn2C2(CCCCC2)[C@@H]2CCCC[C@@H]21	none
COc1cccc(-c2cc(N(C)Cc3ccco3)ncn2)c1	none
O=C1CS(=O)(=O)C2(C(=O)N(Cc3ccccc3)c3ccccc32)N1c1ccccc1 (stereo unspecified)	Cruzain inh noDet inconclusive
O=C(NCCCN1CCN(Cc2ccccc2)CC1)C1CCN(c2nnc(-n3cccc3)s2)CC1	none
CC(C)COc1ccc(C(=O)Nc2scc(-c3ccc(Cl)cc3Cl)c2C(N)=O)cc1	Cruzain inh noDet 10µM
Cc1c(C)c2c(c(C)c1O)CCC(C)(COc1ccc(Cc3sc(=O)[nH]c3O)cc1)O2 (stereo unspecified)	none
N#CC1=C(N)N2C(=C(C#N)C1c1ccccc1)Sc1ccccc12 (stereo unspecified)	Cruzain inh noDet 12.6µM
COc1ccccc1NC(=O)NCc1ccc2c(c1)OCO2	none
COc1ccccc1Nc1sc(C(=O)c2ccc(F)cc2)c(N)c1S(=O)(=O)c1ccc(C)cc1	Cruzain inh noDet 7.94µM
C=C(C(C)=O)C(O)c1cccc(OC)c1 (stereo unspecified)	none
CC(C)NC(=O)COC(=O)CNC(=O)c1cc(Cl)cc([N+](=O)[O-])c1	Cruzain Triton 7.9µM, Cruzain inh noDet 7.9µM
COC(=O)CCn1cnc2onc(-c3cc(F)cc(F)c3)c2c1=O	none
Cc1c(Cl)cccc1-n1nnc(-c2nc(-c3ccc4c(c3)OCO4)no2)c1C	none
COc1cc2nc(SCC(=O)Nc3cccc(C)c3)n3nc(CCn4c(C)nc5ccccc54)nc3c2cc1OC	none
Nc1cccc(C(=O)OCC(=O)c2ccccc2)c1	none
CC1CCCC(C)N1C(=O)CSc1nnc(NC(=O)Cc2cccs2)s1 (stereo unspecified)	none
CC1CC(C)CN(C(=O)COC(=O)CCc2nc3ccccc3c(=O)[nH]2)C1 (stereo unspecified)	none
COc1cccc(-c2nc(SCC(=O)NCC3CCCO3)c(-c3ccc(Cl)cc3)[nH]2)c1 (stereo unspecified)	none
Cc1nnc(SCC(=O)N2c3ccccc3CC2C)s1 (stereo unspecified)	none
O=C(Nc1c(C(=O)N2CCN(c3ccccc3)CC2)oc2ccccc12)c1ccccc1F	none
COc1cc(NC(=O)CCNS(=O)(=O)c2ccc3c(c2)CCN3C(=O)C2CC2)cc(OC)c1	none
Cc1ccccc1CNCc1c(C(=O)O)c(C)n(Cc2ccc(F)cc2Cl)c1C	none
CC(=O)Nc1nnc(SCC(=O)c2ccc3c(c2)Cc2ccccc2-3)s1	none
C[N+](C)(N)CCC[N+](C)(C)N	none
Cc1ccc2oc(C(=O)Nc3nc(-c4ccc(F)cc4)ns3)c(C)c2c1	none
Cc1c(Cl)cccc1NC(=O)C(=O)NCCc1csc(-c2cccc(F)c2)n1	none
O=C(NCCc1ccccc1)C(=O)N/N=C/c1ccc2c(c1)OCO2	Cruzain inh noDet 20µM
Cc1ccc2nc(NC(=O)C3CCN(S(=O)(=O)c4cc([N+](=O)[O-])ccc4Cl)CC3)sc2c1	Cruzain inh noDet 32µM
CCC(C)Sc1nc2c(cnn2-c2ccccc2)c(=O)[nH]1 (stereo unspecified)	none
COc1ccc(CCC(=O)NCc2nc3cccnc3n2Cc2ccc(C)cc2)cc1	none
O=C(NCc1ccccc1Cl)c1ccc2c(c1)N(Cc1ccccc1)C(=O)CS2	Cruzain inh noDet inconclusive
Cc1nn2c(-c3cccc(NC(=O)c4ccc(Cl)cc4)c3)nnc2c2ccccc12	none
CC(C)NC(=O)CCC(=O)N1Cc2ccccc2Oc2ncccc21	none
Cc1cc2cc(CNC(=O)c3ccc4c(c3)OCO4)ccc2n1C	Cruzain inh noDet 20µM
Nc1ccc(C(=O)C[C@H](N)C(=O)O)cc1O	none
CCOC(=O)c1ccc(N=C2C(=S)N(c3ccc(C(=O)OCC)cc3)C(=N)N2/N=C/c2ccccc2)cc1	Cruzain inh noDet 13µM

Assay outcomes: PubChem, National Center for Advancing Translational Sciences (NCATS)
